# Test results published in the supplement of paper PMC4022240.
# ± gives the standard deviation.
# T1: HaloTag-ATRX ADD domain (163-292)
# T1 chain: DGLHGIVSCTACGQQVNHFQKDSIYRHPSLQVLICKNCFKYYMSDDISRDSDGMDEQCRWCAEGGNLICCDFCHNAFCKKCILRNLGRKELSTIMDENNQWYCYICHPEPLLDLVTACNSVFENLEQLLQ
# Target: T1, HaloTag-ATRX ADD domain (163-292)
# Test: peptide microarray binding signal (635 nm), min-max normalized on array (fraction of array maximum); higher = stronger binding
# Details: peptide region: Unmod H1 variant; binder concentration: 50 nM
# Procedure, shortened: (§1)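 Histone 13-mer peptide–cellulose conjugates were printed in triplicate on nitrocellulose with a Cy3 tracer, then blocked overnight at 4°C. Arrays were probed for 1 h at 4°C with biotin-labelled HaloTag reader fusions (10 nM to 1 μM) plus streptavidin-Alexa Fluor 647, or with rabbit histone antibodies (1:10,000 to 1:2,000) plus anti-rabbit Alexa 647. An Axon GenePix 4000B scanned 635 nm for signal and 532 nm for misprints. Binding signal is the triplicate-spot mean intensity, min-max scaled per library.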
row,Binder,peptide microarray binding signal
1,EKNNSRIKLGLKS [Unmod H1 variant E K N N S R I K L G L K S],0.0196 ± 0.00022
2,TLVQTKGTGASGS [Unmod H1 variant T L V Q T K G T G A S G S],0.0308 ± 0.012
3,ASGSFKLNKKAAS [Unmod H1 variant A S G S F K L N K K A A S],0.0207 ± 0.0013
4,KAASGEAKPKAKK [Unmod H1 variant K A A S G E A K P K A K K],0.0252 ± 0.0022
5,KAKKAGAAKAKKP [Unmod H1 variant K A K K A G A A K A K K P],0.01282 ± 3.1e-05
6,AKKPAGAAKKPKK [Unmod H1 variant A K K P A G A A K K P K K],0.00931 ± 0.00023
7,KPKKATGAATPKK [Unmod H1 variant K P K K A T G A A T P K K],0.00674 ± 0.0014
8,TPKKSAKKTPKKA [Unmod H1 variant T P K K S A K K T P K K A],0.0108 ± 0.0035
9,PKKAKKPAAAAGA [Unmod H1 variant P K K A K K P A A A A G A],0.0116 ± 7.8e-05
10,AAGAKKAKSPKKA [Unmod H1 variant A A G A K K A K S P K K A],0.0119 ± 0.00059

# Same assay, conditions: peptide region: Unmod H1 variant; binder concentration: 500 nM
row,Binder,peptide microarray binding signal
1,EKNNSRIKLGLKS [Unmod H1 variant E K N N S R I K L G L K S],0.0155 ± 0.00098
2,TLVQTKGTGASGS [Unmod H1 variant T L V Q T K G T G A S G S],0.0171 ± 0.0029
3,ASGSFKLNKKAAS [Unmod H1 variant A S G S F K L N K K A A S],0.00791 ± 0.00049
4,KAASGEAKPKAKK [Unmod H1 variant K A A S G E A K P K A K K],0.0245 ± 0.0017
5,KAKKAGAAKAKKP [Unmod H1 variant K A K K A G A A K A K K P],0.0114 ± 0.00065
6,AKKPAGAAKKPKK [Unmod H1 variant A K K P A G A A K K P K K],0.00786 ± 0.00022
7,KPKKATGAATPKK [Unmod H1 variant K P K K A T G A A T P K K],0.00957 ± 0.00063
8,TPKKSAKKTPKKA [Unmod H1 variant T P K K S A K K T P K K A],0.0104 ± 0.0011
9,PKKAKKPAAAAGA [Unmod H1 variant P K K A K K P A A A A G A],0.00771 ± 0.00013
10,AAGAKKAKSPKKA [Unmod H1 variant A A G A K K A K S P K K A],0.01348 ± 5.3e-05

# Target: HaloTag-ING2 PHD (mouse Ing2 200-280)
# Test: as above
# Details: peptide region: Unmod H1 variant; binder concentration: 10 nM
# Procedure, shortened: as §1
row,Binder,peptide microarray binding signal
1,EKNNSRIKLGLKS [Unmod H1 variant E K N N S R I K L G L K S],0.00585 ± 0.0006
2,TLVQTKGTGASGS [Unmod H1 variant T L V Q T K G T G A S G S],0.00734 ± 0.00017
3,ASGSFKLNKKAAS [Unmod H1 variant A S G S F K L N K K A A S],0.00233 ± 5.8e-05
4,KAASGEAKPKAKK [Unmod H1 variant K A A S G E A K P K A K K],0.007579 ± 5.8e-05
5,KAKKAGAAKAKKP [Unmod H1 variant K A K K A G A A K A K K P],0.00424 ± 5.8e-05
6,AKKPAGAAKKPKK [Unmod H1 variant A K K P A G A A K K P K K],0.003103 ± 3e-05
7,KPKKATGAATPKK [Unmod H1 variant K P K K A T G A A T P K K],0.003939 ± 2.1e-05
8,TPKKSAKKTPKKA [Unmod H1 variant T P K K S A K K T P K K A],0.00322 ± 4.7e-05
9,PKKAKKPAAAAGA [Unmod H1 variant P K K A K K P A A A A G A],0.00322 ± 4.7e-05
10,AAGAKKAKSPKKA [Unmod H1 variant A A G A K K A K S P K K A],0.003342 ± 1.8e-05

# Same assay, conditions: peptide region: Unmod H1 variant; binder concentration: 100 nM
row,Binder,peptide microarray binding signal
1,EKNNSRIKLGLKS [Unmod H1 variant E K N N S R I K L G L K S],0.0201 ± 0.0018
2,TLVQTKGTGASGS [Unmod H1 variant T L V Q T K G T G A S G S],0.0165 ± 0.00046
3,ASGSFKLNKKAAS [Unmod H1 variant A S G S F K L N K K A A S],0.00425 ± 7.2e-05
4,KAASGEAKPKAKK [Unmod H1 variant K A A S G E A K P K A K K],0.0113 ± 0.0012
5,KAKKAGAAKAKKP [Unmod H1 variant K A K K A G A A K A K K P],0.00935 ± 0.00021
6,AKKPAGAAKKPKK [Unmod H1 variant A K K P A G A A K K P K K],0.00765 ± 0.00058
7,KPKKATGAATPKK [Unmod H1 variant K P K K A T G A A T P K K],0.00893 ± 0.00084
8,TPKKSAKKTPKKA [Unmod H1 variant T P K K S A K K T P K K A],0.0121 ± 0.0049
9,PKKAKKPAAAAGA [Unmod H1 variant P K K A K K P A A A A G A],0.00652 ± 0.00013
10,AAGAKKAKSPKKA [Unmod H1 variant A A G A K K A K S P K K A],0.00999 ± 0.0011

# Target: anti-H3K4me3 antibody ab8580
# Test: as above
# Details: peptide region: Unmod H1 variant; binder concentration: 1:2,000 dilution
# Procedure, shortened: as §1
row,Binder,peptide microarray binding signal
1,EKNNSRIKLGLKS [Unmod H1 variant E K N N S R I K L G L K S],0.00196 ± 0.00038
2,TLVQTKGTGASGS [Unmod H1 variant T L V Q T K G T G A S G S],0.00255 ± 9.7e-05
3,ASGSFKLNKKAAS [Unmod H1 variant A S G S F K L N K K A A S],0.00132 ± 0.0003
4,KAASGEAKPKAKK [Unmod H1 variant K A A S G E A K P K A K K],0.000831 ± 4.9e-05
5,KAKKAGAAKAKKP [Unmod H1 variant K A K K A G A A K A K K P],0.000906 ± 2.4e-05
6,AKKPAGAAKKPKK [Unmod H1 variant A K K P A G A A K K P K K],0.0006041 ± 5.8e-06
7,KPKKATGAATPKK [Unmod H1 variant K P K K A T G A A T P K K],0.000925 ± 2.1e-05
8,TPKKSAKKTPKKA [Unmod H1 variant T P K K S A K K T P K K A],0.000812 ± 4.4e-05
9,PKKAKKPAAAAGA [Unmod H1 variant P K K A K K P A A A A G A],0.000736 ± 1.2e-05
10,AAGAKKAKSPKKA [Unmod H1 variant A A G A K K A K S P K K A],0.00068 ± 1.9e-05

# Same assay, conditions: peptide region: Unmod H1 variant; binder concentration: 1:10,000 dilution
row,Binder,peptide microarray binding signal
1,EKNNSRIKLGLKS [Unmod H1 variant E K N N S R I K L G L K S],0.00137 ± 4.9e-05
2,TLVQTKGTGASGS [Unmod H1 variant T L V Q T K G T G A S G S],0.00388 ± 0.00013
3,ASGSFKLNKKAAS [Unmod H1 variant A S G S F K L N K K A A S],0.000913 ± 1.6e-05
4,KAASGEAKPKAKK [Unmod H1 variant K A A S G E A K P K A K K],0.00171 ± 4.3e-05
5,KAKKAGAAKAKKP [Unmod H1 variant K A K K A G A A K A K K P],0.00148 ± 2.9e-05
6,AKKPAGAAKKPKK [Unmod H1 variant A K K P A G A A K K P K K],0.00217 ± 0.0002
7,KPKKATGAATPKK [Unmod H1 variant K P K K A T G A A T P K K],0.00171 ± 5.9e-05
8,TPKKSAKKTPKKA [Unmod H1 variant T P K K S A K K T P K K A],0.00137 ± 4.9e-05
9,PKKAKKPAAAAGA [Unmod H1 variant P K K A K K P A A A A G A],0.001541 ± 1.5e-05
10,AAGAKKAKSPKKA [Unmod H1 variant A A G A K K A K S P K K A],0.00143 ± 2.4e-05

# Target: anti-H3K9me3 antibody ab8898
# Test: as above
# Details: peptide region: Unmod H1 variant; binder concentration: 1:2,000 dilution
# Procedure, shortened: as §1
row,Binder,peptide microarray binding signal
1,EKNNSRIKLGLKS [Unmod H1 variant E K N N S R I K L G L K S],0.000317 ± 5.6e-06
2,TLVQTKGTGASGS [Unmod H1 variant T L V Q T K G T G A S G S],0.0019 ± 0.00012
3,ASGSFKLNKKAAS [Unmod H1 variant A S G S F K L N K K A A S],0.000257 ± 2.7e-06
4,KAASGEAKPKAKK [Unmod H1 variant K A A S G E A K P K A K K],0.000483 ± 1.7e-05
5,KAKKAGAAKAKKP [Unmod H1 variant K A K K A G A A K A K K P],0.000423 ± 8.2e-06
6,AKKPAGAAKKPKK [Unmod H1 variant A K K P A G A A K K P K K],0.000423 ± 8.2e-06
7,KPKKATGAATPKK [Unmod H1 variant K P K K A T G A A T P K K],0.000408 ± 1.2e-05
8,TPKKSAKKTPKKA [Unmod H1 variant T P K K S A K K T P K K A],0.000287 ± 1.1e-05
9,PKKAKKPAAAAGA [Unmod H1 variant P K K A K K P A A A A G A],0.000483 ± 9.2e-06
10,AAGAKKAKSPKKA [Unmod H1 variant A A G A K K A K S P K K A],0.0004379 ± 4.2e-06

# Same assay, conditions: peptide region: Unmod H1 variant; binder concentration: 1:10,000 dilution
row,Binder,peptide microarray binding signal
1,EKNNSRIKLGLKS [Unmod H1 variant E K N N S R I K L G L K S],0.00098
2,TLVQTKGTGASGS [Unmod H1 variant T L V Q T K G T G A S G S],0.00231 ± 7.5e-05
3,ASGSFKLNKKAAS [Unmod H1 variant A S G S F K L N K K A A S],0.00075 ± 1.6e-05
4,KAASGEAKPKAKK [Unmod H1 variant K A A S G E A K P K A K K],0.001211 ± 1.2e-05
5,KAKKAGAAKAKKP [Unmod H1 variant K A K K A G A A K A K K P],0.00075 ± 7.9e-06
6,AKKPAGAAKKPKK [Unmod H1 variant A K K P A G A A K K P K K],0.00104 ± 1.1e-05
7,KPKKATGAATPKK [Unmod H1 variant K P K K A T G A A T P K K],0.00121 ± 2.4e-05
8,TPKKSAKKTPKKA [Unmod H1 variant T P K K S A K K T P K K A],0.000865 ± 9e-06
9,PKKAKKPAAAAGA [Unmod H1 variant P K K A K K P A A A A G A],0.00098
10,AAGAKKAKSPKKA [Unmod H1 variant A A G A K K A K S P K K A],0.00115
